High-throughput results: PubChem BioAssay, National Center for Advancing Translational Sciences (NCATS)
MARV entry inh: qHTS for inhibitors of binding or entry into cells for Marburg Virus; Marburg virus pseudotyped entry inhibition, cell reporter; Potency, µM (doses to about 37.8 µM), actives largely listed as inhibitors; 300,000 tested, 1.8% active; calls by dose curve; tested in HEK293 cells
Lassa entry inh: qHTS for Inhibitors of binding or entry into cells for Lassa Virus. Lassa virus pseudotype entry inhibition, cell reporter. Potency, µM (titrated, usually from 37.9 µM), actives largely listed as inhibitors. 300,000 tested, 1.2% active; calls by dose curve; tested in HEK293 cells; further: nearly all actives have a fitted effect of over 50% in size
Vaccinia Venus: qHTS for Stage-Specific Inhibitors of Vaccinia Orthopoxvirus: Venus Reporter Primary qHTS; Vaccinia virus Venus reporter expression, fluorescence; 330,000 tested, 0.46% active; Potency, µM (series often up to 36.5 µM), usual class: inhibitors; calls by dose curve; tested in A549 cells; further: nearly all actives have a fitted effect of over 30% in size
VACV mCherry inh: qHTS for Stage-Specific Inhibitors of Vaccinia Orthopoxvirus: mCherry Reporter Primary qHTS; Vaccinia virus mCherry reporter infection, fluorescence; Potency, µM (top dose mostly 36.5 µM), hits mostly inhibitors; 310,000 tested, 0.63% active; calls by dose curve; tested in A549 cells; further: nearly all actives have a fitted effect of over 35% in size
Numbers stand for hits; . = inactive; ? = inconclusive; / = no result given; ! = not active in a repeat; [ ] = dose if it differs, or a comment. Only some compounds are listed: those with a hit (about 2.5% of all), similar ones and a draw of the others.

SMILES | MARV entry inh | Lassa entry inh | Vaccinia Venus | VACV mCherry inh
COc1ccc(NS(=O)(=O)c2cc(NC(=O)C3CC3)ccc2N2CCCCC2)cc1 | ? | ? | . | .
CC(=O)c1ccc(F)c(-c2cc(C)cc3c2OC(CNC(=O)C2CCCCN2C)C3)c1 (stereo not drawn) | / | / | . | .
O=C(Nc1ccc(Cl)c(S(=O)(=O)N2CCOCC2)c1)c1ccc(OCC2CCCO2)cc1 (stereo not drawn) | 2.24µM | ? | . | .
COc1ccccc1CNc1ccc(N2CCCCC2)cc1 | 5.2µM | ? | . | .
COc1ccc(NS(=O)(=O)c2ccc(N3CCOCC3)c(NC(=O)c3ccc(F)cc3)c2)cc1 | 3.55µM | ? | . | .
C[C@@]12CC[C@H]3[C@@H](CCC4=C(O)C(=O)CC[C@]43C)[C@H]1CCC2=O | . | / | / | /
COCCn1c(C)cc(C(=O)CSc2nnnn2C2CCCC2)c1C | ? | 1.26µM | . | .
CN1c2ccccc2C(C)(C)[C@]12C=Cc1cc(O)ccc1O2 | ? | . | . | /
O=c1[nH]c2ccccc2n1CCCN1CCC(n2c(=O)[nH]c3cc(Cl)ccc32)CC1 | 11µM! | ? | . | .
Cc1nc(SCC(=O)Nc2ccc(F)cc2)c(C#N)c(C)c1CC(=O)c1ccc(Br)cc1 | ? | 11µM | . | /
CC(C)CC1c2[nH]c3ccccc3c2CCN1CCCn1cccn1 (stereo not drawn) | 4.5µM | 11µM | . | ?
Cc1cccc(C)c1NC(=O)CN(C)C(=O)c1cccc(S(=O)(=O)N2CCN(c3ccc(F)cc3)CC2)c1 | ? | ? | . | ?
Cc1occc1-c1nc(-c2ccccn2)no1 | 11µM | ? | . | ?
Oc1ccc(-c2nc3ccccc3s2)c(O)c1 | ? | . | . | .
O=Nc1ccc(/C=C/c2ccnc3ccccc23)cc1 | / | / | . | .
O=C(Nc1nc2c(F)cc(F)cc2s1)c1ccc([N+](=O)[O-])o1 | / | / | 10µM | 12.6µM
Oc1ccc(-c2cnns2)c(O)c1 | ? | 11.2µM | . | .
CCCCN(C)CCNC(=S)Nc1ccc2nc(N3CCN(CC)CC3)cc(C)c2c1 | ? | 7.1µM | ? | ?
OC(c1ccccc1)(c1ccc(Cl)cc1)C1CN2CCC1CC2 (stereo not drawn) | ? | 12.6µM | ? | .
COC(=O)c1cc(OC)c(OC)cc1NCC(=O)Nc1cccc(C(F)(F)F)c1 | 10µM | . | . | .
CN1c2ccccc2[C@@]2(O)C(=O)[C@@]1(C)[C@@H]1C=CCC[C@H]12 | . | / | / | /
c1csc(CNc2nc(CN3CCCC(c4nc5ccccc5o4)C3)nc3ccccc23)c1 (stereo not drawn) | / | / | . | .
Brc1ccc(CN2C3=NCCCN3c3ccccc32)cc1 | 10µM | ? | / | /
Oc1ccc(NC(=S)N=Nc2c(O)[nH]c3ccc(Br)cc23)cc1 | ? | 11µM | . | ?
O=C(O)c1cc(N/N=C/c2c(O)ccc3ccccc23)ccc1Cl | . | ? | . | .
SMILES | MARV entry inh | Lassa entry inh | Vaccinia Venus | VACV mCherry inh
Cc1ccc(C(=O)Nc2cccc(-c3nc(CNC(=O)c4ccc5ccccc5n4)c(C)o3)c2)s1 | / | / | . | .
C=CCOC(=O)C1=C(C)OC(N)=C(C#N)[C@@]12C(=O)N(CN1CCOCC1)c1ccccc12 | . | / | / | /
Cc1cc(N2CCOCC2)nc2ccc(NC(=S)N3CCCCC3C)cc12 (stereo not drawn) | 2.8µM | ? | ? | .
COc1ccccc1N1CCN(c2ccnc3cc(Cl)ccc23)CC1 | ? | ? | . | 11µM
O=C(OCC12CC3CC(CC(C3)C1)C2)c1ccc(NCc2cc(O)ccc2O)cc1 | ? | 4.47µM | ? | ?
COc1cc(OC)c(C(=O)/C=C/c2ccc(OCc3ccccc3)c(OC)c2)c(OC)c1 | 11.2µM | ? | ? | ?
COc1ccc(-c2nc3ccccn3c2Cl)cc1 | ? | 3.55µM | . | .
CCOc1cc(CNC2CCCC2)cc(Cl)c1OCc1ccc(F)cc1 | 5.8µM | ? | ? | ?
O=C(CCc1ccc(S(=O)(=O)NC2CCCCC2)cc1)Nc1ccccc1 | . | . | . | .
Cn1nc(-c2cccnc2)nc2c(=O)n(C)c(=O)nc1-2 | / | / | 2.51µM | 3.16µM
COc1ccccc1C1CCN(Cc2ccc(Cl)c(Cl)c2)CC1 | ? | ? | . | .
COc1ccc2[nH]c(=O)c(CN(CC3CCCO3)C(=S)Nc3ccccc3)cc2c1 (stereo not drawn) | / | / | . | .
COc1ccc(-n2cc(CN3CCC(OC)CC3)c(-c3cccc(F)c3)n2)cc1 | ? | . | . | ?
Nc1ccc(/C=C/c2ccnc3ccccc23)cc1[N+](=O)[O-] | / | / | . | .
O=C1C[C@H](NCc2ccc3c(c2)OCO3)C(=O)N1Cc1ccc2c(c1)OCO2 | . | / | / | /
Cc1c(Cl)cccc1NC(=O)COC(=O)c1c2c(nc3ccccc13)CCN(Cc1ccccc1)C2 | 2.59µM | ? | ? | 11.2µM
Cc1cccc(C)c1N(CC(=O)NCc1ccco1)C(=O)CNS(=O)(=O)c1ccc(F)cc1 | 8.9µM | . | . | .
CCN(CC)c1ccc(/C=N/NC(=O)c2cc(C)nc3ccccc23)cc1 | ? | ? | . | .
CCCc1nc([N+](=O)[O-])c(S(=O)(=O)c2ccccc2)n1CC(C)C | 12µM | ? | ? | ?
COc1ccccc1CN1CC(C(=O)NCCN(C)CCc2ccccc2)CCC1=O (stereo not drawn) | ? | 5.6µM | . | .
CCCCN1C(C(=O)c2ccccc2)=C(OC(=O)CC)c2ccccc2S1(=O)=O | 7.9µM | ? | ? | ?
CCS(=O)(=O)Nc1ccc(C2=NN(C(=O)c3ccco3)C(c3ccc(C)cc3)C2)cc1 (stereo not drawn) | ? | 16µM | / | /
CCN(CC)CC(=O)Nc1ccc2c(c1)N(C(=O)CN(CC)CC)c1ccccc1CC2 | 8.2µM | ? | . | .
COc1ccc(OC)c(-c2cc(-c3cccnc3)nc(N)c2C#N)c1 | 1.4µM | ? | .[7.34 µM] | .[7.34 µM]
COc1ccc(-c2nc3ccccn3c2CN2CCN(c3ccccc3F)CC2)cc1 | . | . | . | .
SMILES | MARV entry inh | Lassa entry inh | Vaccinia Venus | VACV mCherry inh
COc1cc2c(c(OC)c1)[C@H](C=Cc1ccccc1)[C@@H]([C@H](O)CO)OC2 | . | / | / | /
CC(CCC(=O)OC[C@H]1O[C@H](C#Cc2ccccc2)C=C[C@H]1Oc1ccc(C)cc1)=NO[C@@H](C)CN1CCCCc2nc(C)c(C)cc21 | . | / | / | /
Cc1ccc(C(=O)C[n+]2cccc3cccc(O)c32)cc1 | / | / | . | .
COc1cccc(/C=N/n2c(N)nc3ccccc32)c1OC | ? | . | ? | ?
Cc1ccc(Cl)cc1N1CCN(C(=O)c2cc3c(=O)[nH]c4ccccc4c3n2C)CC1 | 5.6µM! | ? | . | ?
CCCN1CCCC(c2ccc(Nc3nc(Nc4cc(F)ccc4C(N)=O)c4cc[nH]c4n3)c(OC)c2)C1 (stereo not drawn) | / | 14µM | / | /
COc1cc(CNC2CCCC2)cc(OC)c1OC | . | . | . | .
